According to PubChem BioAssay (NCATS):
Results filed as inconclusive are left out. Active and inactive are the calls of the source. Unless noted, calls come from the whole dose curve; as a rule, active = well fitted curve in the direction sought with a large enough effect; inconclusive = small, poorly fitted or top-dose-only effect, or another doubt; inactive = no such curve, though single readings can be large; an effect the other way counts as inactive or inconclusive.

Key:
[1] = biological target: ATPase family AAA domain-containing protein 5 (Homo sapiens) (UniProt Q96QE3); experiment: Validation screen for small molecules that inhibit ELG1-dependent DNA repair in human embryonic kidney (HEK293T) cells expressing luciferase-tagged ELG1 (AID 493107); conditions: HEK293T ELG1-luciferase level, luminescence, 5-fluorouridine co-treatment, 16 h; series mostly up to 46.1 µM;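 note: cells co-treated with the DNA-damaging agent 5-fluorouridine alongside compound; inhibitors lower the ELG1-luciferase luminescence signal; nearly all actives have a fitted effect of over 70% in size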
Method in brief: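 Cells are dispensed in 1536-well format, then 5-fluorouridine and compound are pinned in. After a 16 hr incubation at 37 °C and 5% CO2, ONE-Glo is added and luciferase measured on a CCD imager.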

[2] = Nrf2 qHTS screen for inhibitors: Validation (AID 493153; active = well fitted inhibition curve with a large enough effect in the main read-out, with a control signal flat, not every such curve was filed as active); conditions: A549 ARE-Fluc reporter, 18-24 h; viability change: measured here: cytotoxicity max response; luciferase luminescence, at 46.1 µM (top of the series)
Method in brief: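 A549 ARE_Fluc, 5% FBS OPTI-MEM; cpd titration, 18-24 h, 37°C/5% CO2. Read 1: CellTiter-Fluor (Ex 405/Em 525), cytotox. Read 2: luciferase lum, Nrf2 activity.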

[3] = qHTS for Inhibitors of Cell Surface uPA Generation: Validation Assay (AID 493164); conditions: mouse cells, plasminogen activation; series mostly up to 38.3 µM;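 note: RAW 264.7 macrophage cells exposed to compound for 18 h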
Method in brief: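 ATP-Lite luminescence read-out: ATP remains high when uPA activity-dependent LF translocation into the cytoplasm is blocked. RAW 264.7 cells, 18 h compound exposure at 37 C; 7-point titration, 2.45 nM to 38.3 uM final.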

[4] = biological target: Galactokinase (Homo sapiens) (UniProt P51570); experiment: qHTS Validation Assay for Inhibitors of Human Galactokinase (GALK) (AID 493189); conditions: purified human GALK enzyme activity, qHTS 7-point titration; series mostly up to 57.5 µM
Method in brief: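 5 nM GALK / 100 uM galactose / 35 uM ATP, 20 mM HEPES pH8.0, 5 mM MgCl2, 60 mM NaCl, 1 mM DTT, 0.01% BSA (final). RT 1 h; Kinase-Glo Plus luminescence.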

[5] = Validation screen for small molecules that induce DNA re-replication in SW480 colon adenocarcinoma cells (AID 504364); conditions: DNA re-replication phenotype (high-content imaging); series mostly up to 46.1 µM
Method in brief: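 Image-based qHTS: compounds were incubated with SW480 cells for 48 hr, nuclei stained with Hoechst, and per-nucleus fluorescence intensity scanned to flag cells with excess DNA content.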

[6] = biological target: Peptidyl-prolyl cis-trans isomerase NIMA-interacting 1 (Homo sapiens) (UniProt Q13526); experiment: qHTS Validation Assay to Find Inhibitors of Pin1 (AID 504536; active = well fitted inhibition curve with a large enough effect in the polarisation, with a control signal flat, not every such curve was filed as active; the % refers to the polarisation); conditions: Pin1 fluorescence polarization peptide binding assay; series mostly up to 57.5 µM
Method in brief: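 Fluorescence polarization competition: compounds (titration) displace HiFluor-488-labeled Pin1-1b peptide from Pin1 (0.3 uM final) in pH 7.5 HEPES buffer with DTT, 10 min at room temperature; %Activity normalized to no-enzyme wells, curves fitted.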

[7] = biological target: Phosphoglycerate kinase, glycosomal (Trypanosoma brucei brucei) (UniProt P07378); experiment: qHTS Validation Assay to Find Inhibitors of Phosphoglycerate Kinase (AID 504547); conditions: enzymatic PGK inhibition, coupled luminescence read-out; series mostly up to 57.5 µM
Method in brief: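 Compounds are pinned into the substrate/PGK mixture, and GAPDH (100nM final) is added to start the reaction by producing 1,3-BPG. After 60 minutes at room temperature, Kinase-Glo Plus is added and luminescence is measured 10 minutes later.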

[8] = biological target: phosphoglycerate mutase (Leishmania major) (UniProt Q4Q090); experiment: qHTS Validation Assay to Find Inhibitors of Phosphoglycerate Mutase (AID 504548); conditions: biochemical enzyme activity; series mostly up to 57.5 µM;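 note: end-point luminescence from Kinase-GloPlus after the PGAM reaction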
Method in brief: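 Inhibition of L. major PGAM was assessed by Kinase-GloPlus luminescence following a 45-minute room-temperature reaction with enzyme at 1.25nM final.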

Measured: viability change

Sequence of Galactokinase (Homo sapiens) (P51570 whole entry, looked up): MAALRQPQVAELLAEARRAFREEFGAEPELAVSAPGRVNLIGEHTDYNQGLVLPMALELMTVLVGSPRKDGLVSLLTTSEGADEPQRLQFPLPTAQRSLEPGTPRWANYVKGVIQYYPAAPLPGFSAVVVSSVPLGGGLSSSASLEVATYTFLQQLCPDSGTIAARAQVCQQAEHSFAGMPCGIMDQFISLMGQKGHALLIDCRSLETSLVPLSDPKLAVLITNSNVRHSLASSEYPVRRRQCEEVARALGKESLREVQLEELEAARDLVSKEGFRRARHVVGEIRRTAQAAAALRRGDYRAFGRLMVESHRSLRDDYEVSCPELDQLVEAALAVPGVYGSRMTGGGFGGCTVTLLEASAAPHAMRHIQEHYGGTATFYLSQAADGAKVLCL
Sequence of Phosphoglycerate kinase, glycosomal (Trypanosoma brucei brucei) (P07378 whole entry, looked up): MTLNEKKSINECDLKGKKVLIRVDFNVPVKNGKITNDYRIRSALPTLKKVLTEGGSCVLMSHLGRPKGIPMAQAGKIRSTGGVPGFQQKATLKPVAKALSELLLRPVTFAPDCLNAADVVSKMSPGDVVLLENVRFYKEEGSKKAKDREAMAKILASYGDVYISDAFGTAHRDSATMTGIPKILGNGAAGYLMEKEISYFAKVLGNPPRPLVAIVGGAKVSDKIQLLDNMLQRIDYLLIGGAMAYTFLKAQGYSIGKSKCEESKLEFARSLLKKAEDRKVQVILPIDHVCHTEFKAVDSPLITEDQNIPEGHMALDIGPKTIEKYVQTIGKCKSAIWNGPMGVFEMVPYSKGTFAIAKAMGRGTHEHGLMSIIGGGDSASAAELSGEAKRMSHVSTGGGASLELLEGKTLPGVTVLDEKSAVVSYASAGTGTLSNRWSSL
Sequence of Peptidyl-prolyl cis-trans isomerase NIMA-interacting 1 (Homo sapiens) (Q13526 whole entry, looked up): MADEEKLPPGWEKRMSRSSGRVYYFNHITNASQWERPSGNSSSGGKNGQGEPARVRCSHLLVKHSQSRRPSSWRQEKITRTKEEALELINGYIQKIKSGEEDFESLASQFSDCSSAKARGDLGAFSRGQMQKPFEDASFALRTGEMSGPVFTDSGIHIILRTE
Sequence of ATPase family AAA domain-containing protein 5 (Homo sapiens) (Q96QE3 whole entry, looked up, the tested form may be a part): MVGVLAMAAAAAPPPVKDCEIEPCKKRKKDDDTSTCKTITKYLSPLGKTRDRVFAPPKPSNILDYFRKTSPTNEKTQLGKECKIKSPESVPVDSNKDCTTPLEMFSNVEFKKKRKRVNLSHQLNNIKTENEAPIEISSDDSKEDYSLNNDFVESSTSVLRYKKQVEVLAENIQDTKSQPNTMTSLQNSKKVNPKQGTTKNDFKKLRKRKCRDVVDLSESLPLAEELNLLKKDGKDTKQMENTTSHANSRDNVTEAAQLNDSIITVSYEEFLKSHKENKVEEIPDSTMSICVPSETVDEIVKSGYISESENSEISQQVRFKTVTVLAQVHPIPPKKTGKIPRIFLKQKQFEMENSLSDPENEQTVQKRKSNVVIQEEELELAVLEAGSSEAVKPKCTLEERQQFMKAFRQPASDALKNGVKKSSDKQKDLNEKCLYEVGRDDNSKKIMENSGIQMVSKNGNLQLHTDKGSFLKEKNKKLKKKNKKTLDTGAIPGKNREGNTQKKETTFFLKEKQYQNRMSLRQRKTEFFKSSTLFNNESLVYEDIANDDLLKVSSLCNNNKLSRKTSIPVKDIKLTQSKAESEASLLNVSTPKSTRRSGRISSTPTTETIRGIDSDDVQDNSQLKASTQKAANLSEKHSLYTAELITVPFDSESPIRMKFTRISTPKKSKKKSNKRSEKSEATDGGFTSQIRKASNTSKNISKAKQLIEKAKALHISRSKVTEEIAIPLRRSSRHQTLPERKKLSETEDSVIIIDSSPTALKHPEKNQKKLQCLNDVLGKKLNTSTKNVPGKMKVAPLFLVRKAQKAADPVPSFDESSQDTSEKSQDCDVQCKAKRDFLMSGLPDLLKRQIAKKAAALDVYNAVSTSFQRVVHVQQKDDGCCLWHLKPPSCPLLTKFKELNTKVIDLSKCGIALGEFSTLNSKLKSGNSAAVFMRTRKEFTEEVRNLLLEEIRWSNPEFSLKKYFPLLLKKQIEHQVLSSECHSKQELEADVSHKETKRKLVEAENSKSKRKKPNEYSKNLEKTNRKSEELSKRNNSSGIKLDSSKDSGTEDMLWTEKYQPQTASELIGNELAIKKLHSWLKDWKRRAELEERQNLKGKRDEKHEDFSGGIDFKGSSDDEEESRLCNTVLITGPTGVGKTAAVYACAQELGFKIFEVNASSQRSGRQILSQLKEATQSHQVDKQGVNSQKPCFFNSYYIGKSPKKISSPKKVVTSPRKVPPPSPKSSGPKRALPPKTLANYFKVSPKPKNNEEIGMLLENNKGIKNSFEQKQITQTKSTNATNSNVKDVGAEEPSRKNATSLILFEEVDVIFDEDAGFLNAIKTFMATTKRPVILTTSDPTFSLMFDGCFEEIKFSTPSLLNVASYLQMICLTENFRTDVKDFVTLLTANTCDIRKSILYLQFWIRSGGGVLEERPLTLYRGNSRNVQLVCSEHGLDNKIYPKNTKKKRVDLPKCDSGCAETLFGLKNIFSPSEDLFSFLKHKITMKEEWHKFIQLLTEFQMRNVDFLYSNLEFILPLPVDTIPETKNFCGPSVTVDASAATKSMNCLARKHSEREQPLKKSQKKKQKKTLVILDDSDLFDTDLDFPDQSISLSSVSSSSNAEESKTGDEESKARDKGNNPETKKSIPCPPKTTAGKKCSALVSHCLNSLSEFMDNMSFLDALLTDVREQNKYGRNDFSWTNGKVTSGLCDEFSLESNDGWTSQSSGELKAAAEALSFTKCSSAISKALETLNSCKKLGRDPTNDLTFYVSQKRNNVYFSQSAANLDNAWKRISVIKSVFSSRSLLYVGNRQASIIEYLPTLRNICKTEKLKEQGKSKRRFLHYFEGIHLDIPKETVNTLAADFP
Sequence of phosphoglycerate mutase (Leishmania major) (Q4Q090 1-553): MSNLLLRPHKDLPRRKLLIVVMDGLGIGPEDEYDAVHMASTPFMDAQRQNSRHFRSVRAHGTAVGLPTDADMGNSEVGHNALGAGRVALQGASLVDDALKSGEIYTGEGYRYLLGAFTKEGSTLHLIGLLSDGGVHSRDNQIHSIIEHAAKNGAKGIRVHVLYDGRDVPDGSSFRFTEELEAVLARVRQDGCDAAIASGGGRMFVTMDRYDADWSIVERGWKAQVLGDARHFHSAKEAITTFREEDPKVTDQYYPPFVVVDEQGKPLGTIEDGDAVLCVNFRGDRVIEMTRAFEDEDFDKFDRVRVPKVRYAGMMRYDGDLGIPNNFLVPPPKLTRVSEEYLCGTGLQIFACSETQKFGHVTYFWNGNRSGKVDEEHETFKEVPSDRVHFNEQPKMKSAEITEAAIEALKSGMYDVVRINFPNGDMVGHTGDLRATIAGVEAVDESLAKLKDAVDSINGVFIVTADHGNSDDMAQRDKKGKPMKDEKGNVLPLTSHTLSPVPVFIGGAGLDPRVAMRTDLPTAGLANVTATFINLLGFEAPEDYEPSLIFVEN

CN1Cc2c(N)cccc2C(c2ccccc2)C1 (stereo unspecified)
7.68%: [2]
inactive: [1] | [2] | [3] | [4] | [5] | [6] | [7] | [8]

CC[N+](C)(C)Cc1ccccc1Br
inactive: [4] | [5]
